# Screening data as filed in PubChem.
# Nrf2 ARE act: qHTS of Nrf2 Activators; AREc32 ARE-luciferase reporter (MCF7-derived line), luminescence, 24 h; AID 624171, 2012; 410,000 tested, 0.31% active; Potency, µM (top dose mostly 46.1 µM), for the others: top-dose activation, actives largely listed as activators; further: potency means the concentration at half of the fitted maximal effect; % of control where 0% means no effect; nearly all actives have a fitted effect of over 65% in size
#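 AREc32 cells carrying an ARE-driven firefly luciferase, 1000 cells/well in OPTI-MEM with 5% FBS, dosed after overnight attachment and incubated 24 hr at 37 deg C. Steady-Glo luminescence read after 30 min at RT.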
# A549 viability: Nrf2 qHTS screen for inhibitors: counterscreen for cytotoxicity. A549 ARE-Fluc cells, CellTiter-Fluor viability, 18-24 h. Potency, µM (top dose mostly 46 µM), for inactives: at the highest dose activity change, negative = cytotoxicity, hits mostly inhibitors. 390,000 tested, 0.16% active. AID 504648, 2011; further: potency means the concentration at half of the fitted maximal effect; on the % scale 0 is the no-effect control and ±100 the full control effect
#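 Cytotoxicity counterscreen: CellTiter-Fluor fluorescence was measured in A549 ARE_Fluc cells after 18-24 h of compound exposure in a concentration series. The subsequent BugLite luminescent read reports ARE-luciferase activity.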
# miR-21 reporter: qHTS Assay for Modulators of miRNAs and/orActivators of miR-21; 340,000 tested, under 10 active; AID 2288, 2010; HeLa miR-21 FLuc reporter, luciferase, 48 h; Potency, µM (series often up to 38.3 µM), for inactives: at the highest dose activity change, positive = activation, actives largely listed as activators;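 further: % of control where 0% means no effect; miR-21 action dims this reporter so a rising signal means less miR-21 action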
#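 Using DMEM plus 10% FBS, HeLa miR-21-FLuc cells are incubated with test compounds (final up to about 40uM) for 48 hours; firefly luciferase signal is then imaged following reagent-mediated lysis.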
# ClpP mod: qHTS Assay for Activators of ClpP; purified B. subtilis ClpP, FRET peptide cleavage, 20 min; Potency, µM (doses to about 57.5 µM), for the others: at the highest dose activity change, negative = active; AID 651965, 2013; 340,000 tested, 1.9% active; active means well fitted falling curve with a large enough effect; inconclusive means small, poorly fitted or top-dose-only effect; inactive means no such curve, though single readings can be large or run the other way; further: potency means the concentration at half of the fitted maximal effect; the source files actives as falling curves though it sought activators and does not explain the sign; nearly all actives have a fitted effect of over 65% in size
# Target sequence (P80244 whole entry, looked up): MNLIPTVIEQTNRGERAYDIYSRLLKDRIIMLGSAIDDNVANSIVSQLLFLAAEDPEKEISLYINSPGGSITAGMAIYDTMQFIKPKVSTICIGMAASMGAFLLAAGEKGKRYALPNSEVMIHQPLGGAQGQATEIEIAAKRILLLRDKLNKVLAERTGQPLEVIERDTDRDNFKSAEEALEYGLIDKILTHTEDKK
#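 Buffer: 100 mM Tris/HCl pH8, 100 mM KCl, 0.05% low protease BSA, 2.5% glycerol, 0.01% Tween-20. ClpP 10 microg/mL final; 20 min RT; delta FRET normalized to ADEP and DMSO controls.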
# IL-2 act: qHTS of IL-2 Activators; activation, % (series mostly up to about 46 µM); IL-2 activation reporter assay, cell-based qHTS; stimulated with anti-CD3/CD4/CD28 beads; in transgenic mouse T cells; 360,000 tested, 0.065% active; AID 652025, 2013; in the data active means activation above about 50%; inconclusive means mostly about 30% to 49%; further: 0% is about no effect
#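 Using fluorescent plate cytometry, EGFP and DsRed are detected in transgenic mouse T cells stimulated 18 h at 37 degrees C with antibody-coated beads after 60 min compound pretreatment.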
# Nrf2 inh: Nrf2 qHTS screen for inhibitors; A549 ARE-Fluc reporter, luciferase luminescence, 18-24 h; Potency, µM (titrated, usually from 46 µM), without a hit: at the top dose activity change, negative = inhibition, most hits filed as inhibitors; 360,000 tested, 2.1% active; AID 504444, 2011; further: potency means the concentration at half of the fitted maximal effect; on the % scale 0 is the no-effect control and ±100 the full control effect; nearly all actives have a fitted effect of over 60% in size
#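 Quantitative HTS in A549 cells stably bearing an antioxidant response element-firefly luciferase construct. Inhibition of Nrf2-driven transcription was scored by luminescence after 18-24 h of compound exposure at 37 °C.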
# Numbers without * were called inactive; ? = inconclusive; . = not tested or not shown; [ ] = another dose, or the depositor's remark. Shown are actives, neighbours in structure and some others; about 3.7% of the full set was active somewhere. Unless noted, the call rests on the fitted dose curve; in most records, active means well fitted curve in the direction sought with a large enough effect; inconclusive means small, poorly fitted or top-dose-only effect, or another doubt; inactive means no such curve, though single readings can be large; an effect the other way counts as inactive or inconclusive.
SMILES,Nrf2 ARE act,A549 viability,miR-21 reporter,ClpP mod,IL-2 act,Nrf2 inh
COc1ccc2c(c1)CC(C1(O)C(=O)Nc3ccccc31)C2=O (stereo unspecified),3%,.,-6%,-1%,0,4%
Cc1nnc(N/N=C/c2cc([N+](=O)[O-])c(N3CCC(C)CC3)cc2N2CCC(C)CC2)n1N,-3%,?,20%,-6%,-4,18µM*
O=C(C[N+]12CN3CN(CN(C3)C1)C2)c1ccc(I)cc1,.,.,.,-3%,.,.
CN(C)c1nc(NCc2ccccc2)nc(SCC(=O)Nc2ccccc2)n1,0%,-11%,-8%,-1%,-1,23µM*
Cc1cc(C)nc(S/C=C/C(=O)c2ccccc2F)n1,?,-2%,-68%,35µM*,0,2%
CCCC(=O)N1N=C(c2ccccc2)CC1c1cn(C)c2ccccc12 (stereo unspecified),4%,-4%,-15%,?,-3,-16%
CCCC(=O)OCc1cnc(C)c2oc(=O)c(C(=O)Nc3cccc(C(F)(F)F)c3)cc12,1%,-1%,-1%,-7%,.,.
CCOC(=O)C1CCN(Cc2c(O)ccc3ccccc23)CC1,3%,7%,-7%,28µM*,1,.
CC1=CC2C(C(O)CC3(C)C2CC(C)C32OCOC23COCO3)C2(C)C/C(=C\O)C(=O)C=C12 (stereo unspecified),-3%,?,.,-1%,-6,21µM*
O=C(OCc1nc2ccccc2s1)c1ccc(Br)s1,11µM*,?,-16%,-6%,-2,.
COc1cc(C(=O)NCC(c2ccco2)S(=O)(=O)c2cccs2)cc(OC)c1OC (stereo unspecified),0%,1%,1%,0%,.,.
COc1ccc(C)cc1NC(=O)c1c2c(nc3ccccc13)C(=O)N(C1CCCCC1)C2,0%,-25%,?,-1%,.,?
Fc1ccc(N/N=C2/CC(c3ccccc3)Oc3ccccc32)c(F)c1 (stereo unspecified),13µM*,12%,-9%,-3%,-1,-1%
COc1cc(C(=O)Nc2ccc(C(=O)c3cccs3)cc2)cc(OC)c1OC,4%,-21%,10%,-1%,0,21µM*
COC(=O)c1ccc(C(=O)N2CCCC(Nc3ccc(C(C)C)cc3)C2)cc1 (stereo unspecified),4%,1%,-1%,2%,-1,?
C=CCn1c(SCC(=O)Nc2cccc(S(N)(=O)=O)c2)nc2sc(C)c(C)c2c1=O,4%,?,.,-2%,-1,16µM*
Cc1ccnc2ccc(N)cc12,.,.,.,-13%,.,.
O=C(Nc1ccccc1)c1ccc(S(=O)(=O)NCc2ccco2)cc1,3%,-8%,-1%,5%,11,.
COCCCNC(=O)C[C@H]1C[C@H](C(=O)N2CCCCC2)[C@@]2(CCc3ccccc3)c3[nH]c4cc(-c5ccco5)ccc4c3CCN2C1=O,3%,-25%,.,4%,0,23µM*
Cc1ccc(CNc2ncnc3c2nnn3C)cc1,-1%,1%,-22%,-3%,.,.
CCCN1C(C(=O)c2ccccc2)=C(OC(=O)COc2ccc(C)cc2)c2ccccc2S1(=O)=O,-2%,?,?,1%,.,18µM*
COc1cccc(CNC(=O)CSc2nc(=O)n(Cc3ccncc3)c3c2CCC3)c1,0%,-1%,.,13µM*,-6,-16%
Cc1ccc2c(c1)c1ncnc(N3CCN(c4ccccc4)CC3)c1n2C,4%,-1%,-2%,32µM*,1,.
Cn1ncc2c(O/N=C(\N)c3ccc(C(C)(C)C)cc3)ncnc21,-2%,16µM*,?,.,-4,18µM*
CCCc1ccc(-c2cc(C(=O)NCCc3ccc(S(N)(=O)=O)cc3)c3ccccc3n2)cc1,3%,0%,-22%,32µM*,-1,.
CCc1nc(N2CCN(C(C)=O)CC2)c(C#N)c2c1COC(C)(C)C2,0%,11%,-3%,4%,-1,-5%
CCc1ccccc1NC(=O)c1ccc(F)c(S(=O)(=O)N2CCN(c3ccccc3OC)CC2)c1,0%,1%,17%,-2%,.,.
